{"source": "PubChem BioAssay (NCI)", "note": "This is part of a sample that, as a whole, favours compounds with a hit. Of some 83,000 tested, about 20% had one in any assay.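 Activity criterion: percent growth below 10, measured after cells in 96-well plates were exposed to a single compound concentration for 48 hours.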 A number with no mark means an inactive call. Active and inactive are the calls of the source.", "data": [{"test_system": "MDA-MB-468 breast", "test": "NCI-60 one-dose screen, 48 h (100 = growth as untreated, 0 = no growth, -100 = all killed)", "details": "10 µM unless noted", "values": [{"smiles": "OC(c1cc(-c2ccc(C(F)(F)F)cc2)nc(-c2ccc(C(F)(F)F)cc2)c1)C1CCCCN1", "note": "(configuration not stated)", "growth": "-85.1% (active)"}, {"smiles": "C=C[C@@H]1C[C@H](O)Cc2c(C)cc(C)cc2N1", "growth": "91.9%"}, {"smiles": "CN(C)c1ccc(/C=C\\C2=[N+](C)c3ccccc3C2(C)C)cc1", "growth": "11%"}, {"smiles": "COc1cc2c(c(OC)c1OC)-c1ccc(NNC(N)=S)c(=O)cc1[C@@H](NC(C)=O)CC2", "growth": "-14.2% (active)"}, {"smiles": "C#C[C@]1(O)CC[C@H]2[C@@H]3CC=C4c5sc(-c6ccc7c(c6)OCO7)nc5CC[C@]4(C)[C@H]3CC[C@@]21C", "growth": "51.5%"}, {"smiles": "COC(=O)[C@]12CC[C@@H](C)[C@H](C)[C@@H]1C1=CC[C@@H]3[C@@]4(C)C(C=O)=C[C@@](C)(COC(=O)c5ccco5)[C@@H]4[C@H](O)C[C@@]3(C)[C@]1(C)CC2", "growth": "-12.1% (active)"}, {"smiles": "COc1cc(C(=O)NN=C2c3ccccc3-c3ccccc32)cc(OC)c1OC", "growth": "-3.4% (active)"}, {"smiles": "CCOC(=O)c1c(C)oc2ncnc(Nc3ccc(C(=O)NCCc4ccccc4)cc3)c12", "growth": "90.7%"}, {"smiles": "Nc1nc(N)c(N=Nc2ccc(C(=O)O)cc2)c(N)n1", "growth": "114%"}, {"smiles": "Nc1nc(Nc2ccccc2)c(C=Nc2ccccc2)c(=O)[nH]1", "growth": "99.6%"}, {"smiles": "Cl/C(=N\\Nc1ccccc1)c1ccccc1", "growth": "79%"}, {"smiles": "C#Cc1ccc(-n2c(/C=C/c3cc(OC)cc(OC)c3)nc3ncccc3c2=O)cc1", "growth": "37.4%"}, {"smiles": "CC(=O)N1N=C(c2cccc(-n3cccc3)c2)CC1c1cccc(F)c1", "note": "(configuration not stated)", "growth": "90.4%"}, {"smiles": "O=C1/C(=C/c2ccc(O)cc2)Cc2ccc(Cl)cc21", "growth": "65%"}, {"smiles": "COc1ccc(-c2cn(Cc3ccc4c(Br)cc(Br)c(O)c4n3)nn2)cc1", "growth": "72.2%"}, {"smiles": "COc1cc(C2NC(c3cc(OC)c(OC)c(OC)c3)C(C#N)(C#N)C2(C#N)C#N)cc(OC)c1OC", "note": "(configuration not stated)", "growth": "93.2%"}, {"smiles": "COc1cc(-c2nc(-c3nnc(-c4ccc(F)c(Cl)c4)o3)c3ccccn23)cc(OC)c1OC", "growth": "52.5%"}, {"smiles": "C/C=C/CSC(C)(C)C(=O)NC", "growth": "96.4%"}, {"smiles": "C1CN(CC2CCC(CN3CCOCC3)O2)CCO1", "note": "(configuration not stated)", "growth": "102%"}, {"smiles": "Cc1ccc2cnc(N)c(C#Cc3cncc(C(=O)Nc4ccc(CN5CCN(C)CC5)c(C(F)(F)F)c4)c3)c2c1", "growth": "-87.1% (active)"}, {"smiles": "CCN(CC)CCC(=O)c1ccc(OC)c2ccccc12", "growth": "49.7%"}, {"smiles": "CC(O)c1cnc(/C=C2\\SC(=S)N(Cc3ccccc3)C2=O)s1", "note": "(configuration not stated)", "growth": "13.8%"}, {"smiles": "CN(CCn1sc(=O)n(Cc2ccccc2)c1=O)Cc1ccc2c(Cl)cc(Cl)c(O)c2n1", "growth": "42.4%"}, {"smiles": "Cc1ccc(OC2=C(C#N)C(=N)N3C(=NN2)Sc2c(C)ccc(C)c23)cc1", "growth": "110%"}, {"smiles": "CN(C)CCCNC(=O)C(c1ccccc1)c1ccccc1", "growth": "111%"}, {"smiles": "COc1ccc(Br)c(/C=C2\\SC(=Nc3ccc(O)cc3)NC2=O)c1", "growth": "85%"}, {"smiles": "COc1ccc2c3c([nH]c2c1)C(=O)c1nc(C)ccc1C3=O", "growth": "14.8%"}, {"smiles": "CN1C(=O)CCC(N2C(=O)c3cccc(NCCOCCOCCNC(=O)c4cc5c(o4)C(=O)c4ccccc4C5=O)c3C2=O)C1=O", "note": "(configuration not stated)", "growth": "-28.3% (active)"}, {"smiles": "N#C/C(=C\\c1ccc([N+](=O)[O-])cc1)n1nnc2cc(F)c(F)cc21", "growth": "-40% (active)"}, {"smiles": "CCCOC(=O)c1ccc([N+](=O)[O-])o1", "growth": "113%"}, {"smiles": "CC1(C)C(=O)/C(=C\\c2ccco2)C[C@]2(C)[C@H]3CC[C@@H]4[C@@H](C(=O)/C=C/c5ccco5)CC[C@@]4(C)[C@]3(C)CC[C@@H]12", "growth": "-1.49% (active)"}, {"smiles": "Fc1ccc(NCc2nnc(-c3ccc(Cl)cc3)o2)cc1", "growth": "56.9%"}, {"smiles": "CCc1ccc(Oc2cn[nH]c2-c2ccc(OCCc3ccc(F)cc3)cc2O)cc1", "growth": "105%"}, {"smiles": "COc1cc(CNS(=O)(=O)c2ccc(C)cc2)ccc1OCc1cn(-c2ccccc2)nn1", "growth": "70.7%"}, {"smiles": "C#CC[C@@H]1C[C@]2(C)[C@H]3CC[C@@H]4[C@H]5[C@H](C(=C)C)CC[C@]5(C(=O)O)CC[C@@]4(C)[C@]3(C)CC[C@H]2C(C)(C)[C@H]1O", "growth": "-2.92% (active)"}, {"smiles": "COc1ccc2nc3ccccc3c(NCc3ccccc3)c2c1", "growth": "-9.89% (active)"}, {"smiles": "Cc1ccc([C@H]2c3[nH]c4ccccc4c3C[C@H]3C(=O)N(CCCCCCC(=O)NO)CC(=O)N23)s1", "growth": "37.3%"}]}]}
